Among the data in article PMC7862700, “An all-to-all approach to the identification of sequence-specific readers for epigenetic DNA modifications on cytosine” are binding signal values, retold here.

Common to all, as to assay: DAPPL (digital affinity profiling via proximity ligation, sequencing); 10 mM Tris-HCl pH 7.5, 50 mM NaCl, 1 mM DTT, 4% glycerol, room temperature, 30 min; GST-TFs on glutathione beads, 16-mer random dsDNA library, 0.1% formaldehyde crosslink after washing; high values mean tight binding
Common to all, as to settings: protein: recombinant; tags: N-terminal GST; dsDNA, one strand shown

The target of one assay is T1, FLI1 (Homo sapiens, UniProt Q01543 1-452).
T1 sequence: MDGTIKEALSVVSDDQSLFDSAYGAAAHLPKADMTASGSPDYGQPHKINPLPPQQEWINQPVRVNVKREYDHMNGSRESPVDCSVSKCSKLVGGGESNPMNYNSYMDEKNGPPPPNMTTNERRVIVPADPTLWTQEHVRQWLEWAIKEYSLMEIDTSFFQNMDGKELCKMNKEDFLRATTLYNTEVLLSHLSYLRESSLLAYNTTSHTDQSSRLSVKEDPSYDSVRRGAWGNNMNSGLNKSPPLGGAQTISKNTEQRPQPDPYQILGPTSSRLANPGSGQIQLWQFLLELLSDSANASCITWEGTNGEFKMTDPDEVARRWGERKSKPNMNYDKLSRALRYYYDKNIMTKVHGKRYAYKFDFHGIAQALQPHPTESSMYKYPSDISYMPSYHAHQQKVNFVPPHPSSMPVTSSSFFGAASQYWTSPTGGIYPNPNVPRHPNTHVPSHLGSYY
The essentials:
(§1)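 In yeast, human transcription factors were expressed with a GST fusion, then pulled down on glutathione beads and given DNA barcodes. Pooled with a tag-only sample, they were exposed to 200 nmole of a 16-mer random double-stranded DNA library (Tris/NaCl/DTT/glycerol buffer, room temperature, 30 min), washed, crosslinked with 0.1% formaldehyde, proximity-ligated using BsaI/T4 ligase for 1 h at 37 °C, PCR-amplified and read on an Illumina NextSeq500. Each hexamer's frequency of reads for a factor, divided by the matching frequency for the tag-only sample, gives the binding signal.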

Another assay deals with T2, ELK1 (Homo sapiens, UniProt P19419 1-428).
T2 sequence: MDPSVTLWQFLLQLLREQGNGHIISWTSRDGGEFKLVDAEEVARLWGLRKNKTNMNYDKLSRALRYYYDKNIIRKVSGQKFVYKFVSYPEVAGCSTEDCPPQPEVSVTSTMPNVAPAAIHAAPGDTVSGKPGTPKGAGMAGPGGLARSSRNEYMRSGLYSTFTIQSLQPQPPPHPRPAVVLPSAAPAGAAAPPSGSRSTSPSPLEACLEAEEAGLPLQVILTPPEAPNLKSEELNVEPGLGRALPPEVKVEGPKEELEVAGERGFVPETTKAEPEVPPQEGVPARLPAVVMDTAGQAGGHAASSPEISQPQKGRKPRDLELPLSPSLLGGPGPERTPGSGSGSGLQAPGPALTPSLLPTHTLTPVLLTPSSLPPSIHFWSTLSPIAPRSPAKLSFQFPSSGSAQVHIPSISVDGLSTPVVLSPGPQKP
The essentials:
as §1

A further assay deals with T3, GABPA (Homo sapiens, UniProt Q06546 1-454).
T3 sequence: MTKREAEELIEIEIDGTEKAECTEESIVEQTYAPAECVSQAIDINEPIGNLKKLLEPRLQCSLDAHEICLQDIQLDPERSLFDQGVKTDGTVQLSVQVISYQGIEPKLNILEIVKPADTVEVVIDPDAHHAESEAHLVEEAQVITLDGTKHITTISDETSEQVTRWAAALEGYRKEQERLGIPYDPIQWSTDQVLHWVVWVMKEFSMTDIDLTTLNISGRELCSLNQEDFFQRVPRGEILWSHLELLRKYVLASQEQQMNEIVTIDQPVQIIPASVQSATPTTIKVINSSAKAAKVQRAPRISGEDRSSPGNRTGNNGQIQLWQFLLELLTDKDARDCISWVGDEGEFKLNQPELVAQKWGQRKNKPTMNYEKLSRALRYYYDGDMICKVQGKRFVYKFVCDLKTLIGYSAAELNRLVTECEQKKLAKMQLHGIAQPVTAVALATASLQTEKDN
The gist of the method: as §1

In the next assay the target is T4, ERG (Homo sapiens, UniProt P11308 1-479).
T4 sequence: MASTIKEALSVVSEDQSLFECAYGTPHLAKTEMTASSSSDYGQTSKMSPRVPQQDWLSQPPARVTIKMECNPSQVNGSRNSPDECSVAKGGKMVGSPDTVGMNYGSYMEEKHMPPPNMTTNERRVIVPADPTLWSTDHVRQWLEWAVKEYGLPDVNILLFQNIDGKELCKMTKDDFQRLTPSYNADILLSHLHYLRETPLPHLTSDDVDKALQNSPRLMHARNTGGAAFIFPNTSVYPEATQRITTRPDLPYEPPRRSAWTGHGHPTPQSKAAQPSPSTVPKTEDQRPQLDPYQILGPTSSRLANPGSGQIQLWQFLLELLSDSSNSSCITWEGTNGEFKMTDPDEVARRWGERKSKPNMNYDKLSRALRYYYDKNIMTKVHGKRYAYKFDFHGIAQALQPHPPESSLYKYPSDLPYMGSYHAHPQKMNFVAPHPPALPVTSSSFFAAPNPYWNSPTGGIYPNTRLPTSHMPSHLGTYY
The essentials:
as §1

Another assay has as its target ELF1 (Homo sapiens, UniProt P32519 1-619). The essentials:
as §1

For another assay, the target named is T5, EHF (Homo sapiens, UniProt Q9NZC4 1-300).
T5 sequence: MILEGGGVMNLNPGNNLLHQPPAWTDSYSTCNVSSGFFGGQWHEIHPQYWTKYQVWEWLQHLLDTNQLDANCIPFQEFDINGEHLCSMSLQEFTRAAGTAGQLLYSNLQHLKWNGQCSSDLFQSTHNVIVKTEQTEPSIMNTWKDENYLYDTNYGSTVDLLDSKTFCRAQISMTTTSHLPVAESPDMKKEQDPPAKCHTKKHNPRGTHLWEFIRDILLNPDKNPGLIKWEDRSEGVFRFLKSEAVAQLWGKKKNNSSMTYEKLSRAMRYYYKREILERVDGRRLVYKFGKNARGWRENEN
The gist of the method: as §1

The target of another assay is SPI1 (Homo sapiens, UniProt P17947 1-270). The essentials:
as §1

The target in a further assay is SPIB (Homo sapiens, UniProt Q01892 1-262). The essentials: as §1
The target of the next assay is T6, ELK3 (Homo sapiens, UniProt P41970 1-407).
T6 sequence: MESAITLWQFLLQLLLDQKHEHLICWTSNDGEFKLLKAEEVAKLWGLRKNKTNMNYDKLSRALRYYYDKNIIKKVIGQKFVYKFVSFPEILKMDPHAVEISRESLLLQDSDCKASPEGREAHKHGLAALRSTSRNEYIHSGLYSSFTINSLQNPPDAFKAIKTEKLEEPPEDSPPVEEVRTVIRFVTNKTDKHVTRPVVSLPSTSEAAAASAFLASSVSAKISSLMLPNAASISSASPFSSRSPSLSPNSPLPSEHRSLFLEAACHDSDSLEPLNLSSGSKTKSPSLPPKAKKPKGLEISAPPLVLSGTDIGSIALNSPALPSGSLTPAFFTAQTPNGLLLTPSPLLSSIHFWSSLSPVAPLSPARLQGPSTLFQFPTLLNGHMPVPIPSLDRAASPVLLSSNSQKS
The essentials:
as §1

Sequence of SPIB (Q01892 whole entry): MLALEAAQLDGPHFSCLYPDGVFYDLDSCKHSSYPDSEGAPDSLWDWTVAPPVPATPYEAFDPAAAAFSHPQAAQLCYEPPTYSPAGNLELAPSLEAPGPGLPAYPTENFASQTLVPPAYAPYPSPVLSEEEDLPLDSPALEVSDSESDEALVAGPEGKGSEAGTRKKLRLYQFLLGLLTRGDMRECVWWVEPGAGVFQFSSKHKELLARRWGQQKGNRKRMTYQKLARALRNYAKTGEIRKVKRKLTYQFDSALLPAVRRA
Sequence of ELF1 (P32519 whole entry): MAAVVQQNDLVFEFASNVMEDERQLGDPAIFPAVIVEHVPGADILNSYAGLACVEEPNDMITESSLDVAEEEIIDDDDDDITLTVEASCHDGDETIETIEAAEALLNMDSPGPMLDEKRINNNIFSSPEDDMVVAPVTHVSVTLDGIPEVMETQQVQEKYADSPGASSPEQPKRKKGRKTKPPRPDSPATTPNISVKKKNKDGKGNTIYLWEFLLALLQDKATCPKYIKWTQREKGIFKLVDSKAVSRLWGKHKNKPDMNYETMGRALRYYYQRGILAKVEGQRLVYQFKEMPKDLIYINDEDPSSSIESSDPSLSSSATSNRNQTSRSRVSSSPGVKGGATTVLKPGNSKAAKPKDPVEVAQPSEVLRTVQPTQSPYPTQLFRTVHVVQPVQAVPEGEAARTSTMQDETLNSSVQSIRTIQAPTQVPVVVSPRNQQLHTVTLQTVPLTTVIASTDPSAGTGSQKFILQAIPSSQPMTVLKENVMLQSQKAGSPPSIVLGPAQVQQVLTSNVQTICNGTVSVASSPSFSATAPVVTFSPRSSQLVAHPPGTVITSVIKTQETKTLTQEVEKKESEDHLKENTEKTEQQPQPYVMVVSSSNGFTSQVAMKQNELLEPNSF

As to CTCCCG, the binding signal was 1.61 fold enrichment (6-mer frequency, TF over GST control) with FLI1; 1.56 fold enrichment (6-mer frequency, TF over GST control) with ELK1; 1.62 fold enrichment (6-mer frequency, TF over GST control) with GABPA; 1.54 fold enrichment (6-mer frequency, TF over GST control) with ERG; 1.57 fold enrichment (6-mer frequency, TF over GST control) with ELF1; 1.75 fold enrichment (6-mer frequency, TF over GST control) with EHF. In addition, the binding signal with SPI1 was 1.45 fold enrichment (6-mer frequency, TF over GST control); in the assay with SPIB it was 1.62 fold enrichment (6-mer frequency, TF over GST control); with ELK3, 1.58 fold enrichment (6-mer frequency, TF over GST control).

As to TTGTAT, the binding signal with FLI1 is 1.52 fold enrichment (6-mer frequency, TF over GST control); with ELK1 it was 1.33 fold enrichment (6-mer frequency, TF over GST control); with GABPA, 1.29 fold enrichment (6-mer frequency, TF over GST control); in the assay with ERG, 1.31 fold enrichment (6-mer frequency, TF over GST control); in the assay with ELF1, 1.32 fold enrichment (6-mer frequency, TF over GST control); in the assay with EHF, 1.37 fold enrichment (6-mer frequency, TF over GST control). The binding signal in the assay with SPI1 was 1.11 fold enrichment (6-mer frequency, TF over GST control); in the assay with SPIB, 1.38 fold enrichment (6-mer frequency, TF over GST control); in the assay with ELK3, 1.4 fold enrichment (6-mer frequency, TF over GST control).

Regarding TTGGGG, the binding signal with FLI1 was 1.4 fold enrichment (6-mer frequency, TF over GST control); with ELK1 it was 1.24 fold enrichment (6-mer frequency, TF over GST control); with GABPA it was 1.33 fold enrichment (6-mer frequency, TF over GST control); with ERG, 1.21 fold enrichment (6-mer frequency, TF over GST control); with ELF1, 1.32 fold enrichment (6-mer frequency, TF over GST control); with EHF, 1.27 fold enrichment (6-mer frequency, TF over GST control). The binding signal was 1.26 fold enrichment (6-mer frequency, TF over GST control) with SPI1; 1.15 fold enrichment (6-mer frequency, TF over GST control) with SPIB; 1.31 fold enrichment (6-mer frequency, TF over GST control) in the assay with ELK3.

As for TGTTCT, the binding signal is 1.4 fold enrichment (6-mer frequency, TF over GST control) in the assay with FLI1; 1.4 fold enrichment (6-mer frequency, TF over GST control) with ELK1; 1.28 fold enrichment (6-mer frequency, TF over GST control) with GABPA; 1.38 fold enrichment (6-mer frequency, TF over GST control) with ERG; 1.39 fold enrichment (6-mer frequency, TF over GST control) with ELF1; 1.4 fold enrichment (6-mer frequency, TF over GST control) with EHF. Further, the binding signal was 1.29 fold enrichment (6-mer frequency, TF over GST control) with SPI1; 1.35 fold enrichment (6-mer frequency, TF over GST control) with SPIB; 1.21 fold enrichment (6-mer frequency, TF over GST control) with ELK3.

Consider TACGAC, for which the binding signal with FLI1 was 1.33 fold enrichment (6-mer frequency, TF over GST control); with ELK1 it was 1.2 fold enrichment (6-mer frequency, TF over GST control); with GABPA, 1.29 fold enrichment (6-mer frequency, TF over GST control); with ERG it was 1.26 fold enrichment (6-mer frequency, TF over GST control); in the assay with ELF1 it was 1.27 fold enrichment (6-mer frequency, TF over GST control); in the assay with EHF, 1.23 fold enrichment (6-mer frequency, TF over GST control). Moreover, the binding signal with SPI1 was 1.25 fold enrichment (6-mer frequency, TF over GST control); with SPIB, 1.22 fold enrichment (6-mer frequency, TF over GST control); with ELK3 it was 1.36 fold enrichment (6-mer frequency, TF over GST control).

For TCTCGG, the binding signal in the assay with FLI1 was 1.69 fold enrichment (6-mer frequency, TF over GST control); with ELK1 it was 1.41 fold enrichment (6-mer frequency, TF over GST control); with GABPA, 1.5 fold enrichment (6-mer frequency, TF over GST control); in the assay with ERG, 1.38 fold enrichment (6-mer frequency, TF over GST control); with ELF1 it was 1.46 fold enrichment (6-mer frequency, TF over GST control); with EHF, 1.29 fold enrichment (6-mer frequency, TF over GST control). The binding signal was 1.52 fold enrichment (6-mer frequency, TF over GST control) with SPI1; 1.44 fold enrichment (6-mer frequency, TF over GST control) in the assay with SPIB; 1.42 fold enrichment (6-mer frequency, TF over GST control) with ELK3.

As for TGACCC, the binding signal with FLI1 was 1.34 fold enrichment (6-mer frequency, TF over GST control); in the assay with ELK1, 1.29 fold enrichment (6-mer frequency, TF over GST control); in the assay with GABPA, 1.38 fold enrichment (6-mer frequency, TF over GST control); in the assay with ERG it was 1.4 fold enrichment (6-mer frequency, TF over GST control); with ELF1 it was 1.43 fold enrichment (6-mer frequency, TF over GST control); with EHF it was 1.51 fold enrichment (6-mer frequency, TF over GST control). The binding signal is 1.26 fold enrichment (6-mer frequency, TF over GST control) with SPI1; 1.3 fold enrichment (6-mer frequency, TF over GST control) in the assay with SPIB; 1.4 fold enrichment (6-mer frequency, TF over GST control) with ELK3.

Regarding TAACTA, the binding signal in the assay with FLI1 was 1.36 fold enrichment (6-mer frequency, TF over GST control); with ELK1, 1.29 fold enrichment (6-mer frequency, TF over GST control); in the assay with GABPA, 1.46 fold enrichment (6-mer frequency, TF over GST control); in the assay with ERG, 1.42 fold enrichment (6-mer frequency, TF over GST control); with ELF1, 1.32 fold enrichment (6-mer frequency, TF over GST control); with EHF, 1.27 fold enrichment (6-mer frequency, TF over GST control). In addition, the binding signal with SPI1 was 1.3 fold enrichment (6-mer frequency, TF over GST control); with SPIB it was 1.35 fold enrichment (6-mer frequency, TF over GST control); with ELK3 it was 1.32 fold enrichment (6-mer frequency, TF over GST control).
